We go through 36 compounds from PubChem BioAssay AID1794835 (Parasite Biology Lab, Institute for Biomedicine and …, 2023).

The experiment in a line: anti-Giardia activity of synthetic compounds – Compounds Australia Scaffold Library subset, 24/48 h, primary screen (AID 1794835).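 For inhibition: 0% = parasite counts in DMSO vehicle wells.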 As to conditions: Giardia lamblia BRIS/91/HEPU/1279 trophozoite counts, imaging, at 10 µM.
Setting [1] is: measured here: growth inhibition at 24 h, stronger effect = higher value.

About 45 (2%) of roughly 2,500 compounds were called active. Cut-off read from the data, not from the text of the source: active = inhibition mostly above about 45% (no sharp cut-off); inactive = mostly below about 37%. This excerpt belongs to a sample that is enriched for actives.

What is called inhibition is the percentage by which the read-out fell short of the control. With `COc1cc(OC)c(C2=CCN(C(=O)c3ccc(C)s3)CC2)c(OC)c1`, the inhibition (stronger effect = higher value) is 59.3% (active) and the inhibition under setting [1] turned out to be 23.1%.

Consider `COC(=O)c1ccc(C(=O)N2CCc3sccc3C2)s1`, for which the inhibition result was “inactive”.

As to `CC(=O)c1ccc(C(=O)N2CC=C(c3ccccc3)CC2)s1`, the inhibition result is “inactive”.

Take `CC(=O)N1c2ccc(S(=O)(=O)N3CCOCC3)cc2CC1C(=O)NCCN1CCOCC1` (configuration not stated): the inhibition entry is “inactive”.

For the compound `CCC(=O)Nc1nc2c(OC)cc(NS(=O)(=O)c3cc(Cl)ccc3OC)cc2s1`, the inhibition entry is “inactive”.

On to `COc1ccc(NC(=O)c2cncc(NS(=O)(=O)c3ccc(C)cc3)c2)cc1`, for which the inhibition result is “inactive”.

For `COc1cc(NS(=O)(=O)c2ccc(C)cc2)cc2sc(NC(=O)c3ccccc3)nc12`, the inhibition runs as follows: (stronger effect = higher value) 50% (active); under setting [1], 23.6%.

Consider `COc1ccc(-c2noc(C3CCOCC3)n2)c(OC)c1`, for which the inhibition result is “inactive”.

Regarding `Cc1ccc2nc(-c3ccc(C)c(NC(=O)c4cccnc4)c3)[nH]c2c1`, the inhibition (stronger effect = higher value) is 8.2% (inactive) and the inhibition under setting [1] is 2.9%.

With `Cc1cnn(CC(C)NCc2nc(-c3ccccn3)no2)c1` (configuration not stated), the inhibition (stronger effect = higher value) is 19.9% (inactive).

For `Cc1ccc(-c2cc(C(=O)NCc3cn(C)nc3C)c3ccccc3n2)cc1C`, the result was inactive. The inhibition under setting [1] amounted to 3%.

Consider `COc1cccc(-n2nnc3c(=O)n(CC(=O)N4CCCC4)cnc32)c1`, for which the inhibition entry is “inactive”.

As for `CCOC(=O)c1ccc(S(=O)(=O)N2CCN(C3CCOC3=O)CC2)o1` (configuration not stated), the inhibition entry is “inactive”.

Turning to `Cn1nccc1-c1cccc(-c2noc(-c3cccc(F)c3)n2)c1`, the inhibition (stronger effect = higher value) is 64.1% (active) and the inhibition under setting [1] worked out at 17.6%.

`O=S(=O)(c1cc(-c2nc(-c3cccc(F)c3)no2)cs1)N1CCCCC1`: the inhibition entry is “inactive”.

Consider `CCN1CCN(c2ccc(-c3nc(-c4cccc(F)c4)no3)cn2)CC1`, for which the inhibition is 48.2% (inactive) (stronger effect = higher value) and 31.4% under setting [1].

Take `O=c1[nH]c(CN2CCC(c3nc4ccccc4o3)CC2)nc2ccsc12`: the inhibition entry was “inactive”.

For `CC(C)c1ccc(Nc2ncccc2S(=O)(=O)N2CCCC2)cc1`, the inhibition is, setting by setting: (stronger effect = higher value) 57.5% (active); under setting [1], 27%.

For `CCOC(=O)c1cccc(Nc2ncccc2S(N)(=O)=O)c1`, the inhibition by setting is: (stronger effect = higher value) 35.4% (inactive); under setting [1], 14.6%.

On to `CC(C)c1ccc(NC(=O)c2ccc(F)c(S(=O)(=O)N3CCN(c4ccccc4)CC3)c2)cc1`, for which the inhibition result is “inactive”.

On to `CC(=O)Nc1nsc(N2CCCC(C(=O)NCc3ccccc3Cl)C2)n1` (configuration not stated), for which the inhibition (stronger effect = higher value) is 5.9% (inactive) and the inhibition under setting [1] was 4.9%.

For the compound `Cc1ccc2nc(-c3ccccc3)c(CN3CCN(C4CCS(=O)(=O)C4)CC3)n2c1` (configuration not stated), the inhibition result was “inactive”.

Take `O=S1(=O)CCC(n2cc(-c3cnn(-c4ccccc4)c3)cn2)C1` (configuration not stated): the inhibition is 66.2% (active) (stronger effect = higher value) and 45.5% under setting [1].

Regarding `O=C(c1cn2ccccc2n1)N1CCN(C2CCS(=O)(=O)C2)CC1` (configuration not stated), the inhibition entry is “inactive”.

In the case of `O=C(c1ccc(F)cc1)N1CCc2[nH]nc(C(=O)N3CCN(c4ccc(F)cc4)CC3)c2C1`, the inhibition (stronger effect = higher value) is 0.9% (inactive) and the inhibition under setting [1] came out at 2.4%.

Turning to `O=C(c1ccc2c(=O)n3c(nc2c1)CCCC3)N1CC=C(c2ccccc2)CC1`, the inhibition entry is “inactive”.

As for `COc1ccccc1-c1cc(C(=O)Nc2sc(Nc3ccccc3)nc2C(N)=O)[nH]n1`, the inhibition by setting is: (stronger effect = higher value) 11.1% (inactive); under setting [1], 11.2%.

On to `Cc1cccc(C)c1NC(=O)c1cc(-c2ccccc2)nc2c1cnn2Cc1cccnc1`, for which, for the setting “stronger effect = higher value”, the inhibition is 17.5% (inactive).

Consider `CN(C)CCCN1C(=O)C(=O)C(=C(O)c2cc(Cl)ccc2O)C1c1ccco1` (configuration not stated), for which the inhibition (stronger effect = higher value) was 14.6% (inactive).

As to `CN(C)CCn1cc(C(=O)c2cc(Cl)ccc2O)cc1-c1nc2ccccc2c(=O)[nH]1`, the inhibition was 85.8% (active) (stronger effect = higher value) and 45% under setting [1].

For `Cn1cc(C(=O)c2ccccc2O)cc1-c1nc2ccccc2c(=O)[nH]1`, the inhibition entry is “inactive”.

Consider `Cc1noc(-c2nn(C)c3c2CN(S(=O)(=O)Cc2cccc(F)c2)CC3)n1`, for which the inhibition (stronger effect = higher value) was 14.3% (inactive).

`O=C(CCc1ccc(Cl)cc1Cl)N1CCCC(c2ncn[nH]2)C1` (configuration not stated): for the setting “stronger effect = higher value”, the inhibition was 0.4% (inactive).

For `CCCNC1=C(C(=O)Nc2ccc(F)cc2)S(=O)(=O)c2ccccc21`, the inhibition (stronger effect = higher value) is 46.5% (inactive) and the inhibition under setting [1] was found to be 21.9%.

Consider `NC(=O)C1=C(Nc2ccccc2)c2ccccc2S1(=O)=O`, for which the inhibition was 48.5% (active) (stronger effect = higher value) and 12.8% under setting [1].

Regarding `CN(C)c1nc(N(C)C)nc(N2CC(=O)N(c3ccc(Cl)c(Cl)c3)C2=N)n1`, the inhibition is 16% (inactive) (stronger effect = higher value) and 9.5% under setting [1].
